Records with an inconclusive call do not appear. Calls of active or inactive are those of the source. Calls come from the whole dose curve; as a rule, active = well fitted inhibition curve with a large enough effect; inconclusive = small, poorly fitted or top-dose-only effect; inactive = flat fitted curve, though single readings scatter.
molecular target: Luciferin 4-monooxygenase (Photinus pyralis) (UniProt P08659); assay: qHTS Assay for Inhibitors of Firefly Luciferase from the GSK Published Protein Kinase Inhibitor Set; conditions: purified firefly luciferase, luminescence inhibition; series mostly up to 57.5 µM
Excerpt: FLuc (firefly luciferase) is the prototypical bioluminescent reporter gene from Photinus pyralis.[1] The enzyme catalyzes the oxidation luciferin via luciferin-AMP to produce light. FLuc is used in cell-based reporter gene-based assays for screening small molecule chemical libraries. However, small molecule luciferase inhibitors present in most large chemical libraries are often enriched in the output of high throughput screens using this reporter sometimes complicating interpretation and candidate selection.
RLuc is a bioluminescent reporter gene luciferase from Renilla reniformis, also known as the sea pansy. RLuc uses the luciferin substrate coelenterazine. RLuc is often used in combination with the nonhomologous luciferase FLuc (firefly luciferease) as a trasfection or pathway normalization control. Recently, non-homologous reporters have been described for high throughput screening 'coincidence' reporter gene strategies.
1. Fan F, Wood KV (2007) Bioluminescent assays for high-throughput screening. Assay Drug Dev Technol 5: 127-136.
2. Thorne N, Inglese J, Auld DS (2010) Illuminating insights into firefly luciferase and other bioluminescent reporters used in chemical biology. Chem Biol 17: 646-657.
3. […] Chem Biol 19: 1060-1072.
4. Michelini E, Cevenini L, Mezzanotte L, Coppa A, Roda A (2010) Cell-based assays: fuelling drug discovery. Anal Bioanal Chem 398: 227-238.
5. Cheng KC, Inglese J (2012) A coincidence reporter-gene system for high-throughput screening. Nat Methods 9: 937.
Biochemical firefly luciferase enzyme assay
NCGC Assay Protocol Summary:
Reagents: 50mM Tris acetate, pH 7.5; 10mM Mg acetate; 10uM D-luciferin (Sigma #L9504); 10uM ATP; 0.01% Tween-20; 0.05% BSA; 10nM P. pyralis luciferase (Sigma #L9506)
Control compounds used were two known firefly luciferase inhibitors (compounds (2) and (5) in Auld et al., 2010), and DMSO.
Three microliters containing firefly luciferase substrates in buffer (final concentrations: 50mM Tris acetate, pH 7.5, 10mM Mg acetate, 0.01% Tween-20, 0.05% BSA, 10uM D-luciferin, and 10uM ATP) are dispensed into each well of a Greiner white, solid-bottom 1536-well format plate using a flying reagent dispenser (FRD). These assay plates were then treated with 23nL of compound or DMSO using a Kalypsys pin tool, which allows for delivery of a 7-point interplate titration of each compound to the assay plates (quantitative HTS), with final compound concentrations ranging from approximately 60uM to 300pM. One microliter of firefly luciferase in 50mM Tris-acetate buffer was then delivered by FRD to each well for a final enzyme concentration of 10nM. Luciferase activity was then measured using an Envision plate reader (PerkinElmer), with an average incubation time of 5 min.
Potency is the fitted concentration of half-maximal effect.

Luciferin 4-monooxygenase (Photinus pyralis), sequence (P08659 whole entry, looked up): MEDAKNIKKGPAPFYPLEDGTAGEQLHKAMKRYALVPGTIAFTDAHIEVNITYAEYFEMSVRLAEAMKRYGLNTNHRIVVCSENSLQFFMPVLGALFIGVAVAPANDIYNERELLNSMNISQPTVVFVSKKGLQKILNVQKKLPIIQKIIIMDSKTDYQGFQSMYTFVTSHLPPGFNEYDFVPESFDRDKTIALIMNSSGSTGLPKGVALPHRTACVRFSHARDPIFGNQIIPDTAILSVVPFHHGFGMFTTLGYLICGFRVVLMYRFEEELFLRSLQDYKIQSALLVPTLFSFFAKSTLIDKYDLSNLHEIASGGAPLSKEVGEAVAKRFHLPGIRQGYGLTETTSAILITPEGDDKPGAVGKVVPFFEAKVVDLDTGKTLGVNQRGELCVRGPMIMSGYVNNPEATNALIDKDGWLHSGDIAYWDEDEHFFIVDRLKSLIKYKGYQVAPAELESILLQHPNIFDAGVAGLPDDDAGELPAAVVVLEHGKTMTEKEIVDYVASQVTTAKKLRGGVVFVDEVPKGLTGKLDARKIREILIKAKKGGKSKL

Potency, active:
Cc1cccc(Nc2ncc(-c3ccccc3)o2)c1 0.58 µM
COc1ccc(Nc2ncc(-c3ccccc3)o2)cc1OC 5.8 µM
NS(=O)(=O)c1cccc(Nc2cc(-c3ccc(F)cc3)[nH]n2)c1 11.6 µM
CCn1c(-c2nonc2N)nc2cnc(Oc3cccc(NC(=O)c4ccc(N(C)C)cc4)c3)cc21 1.03 µM
Cn1cc(C=C2C(=O)Nc3cccnc32)c2ccccc21 14.6 µM
O=C1Nc2ccccc2C1=C1CCc2cc(O)ccc21 5.17 µM

Potency, inactive:
CN1CCC(C(=O)Nc2n[nH]c3nc(-c4ccc(O)cc4)c(Br)cc23)CC1
CC(=O)Nc1cccc(C#Cc2cncnc2Nc2ccc(OCc3cccc(F)c3)c(Cl)c2)c1
NS(=O)(=O)c1ccc(N=Cc2c(O)[nH]c3ccc4ncsc4c23)cc1
CS(=O)(=O)c1ccc(Oc2nccc(-c3c(-c4ccc(F)cc4)ncn3C3CCNCC3)n2)cc1
CCCN1CCCC(c2ccc(Nc3nc(Nc4cc(F)ccc4C(N)=O)c4cc[nH]c4n3)c(OC)c2)C1 (stereo not given)
CCc1ccc(Oc2nccc(-c3c(-c4ccc(F)cc4)ncn3C3CCNCC3)n2)cc1
NC(=O)c1ccc(-c2nc(-c3ccc4c(c3)OCO4)c(-c3ccccn3)[nH]2)cc1
COc1cc2ncnc(Nc3ccc(C)c(O)c3)c2cc1OC
COc1ccc(-c2nn3ncccc3c2-c2ccnc(Nc3ccc(Cl)c(C(F)(F)F)c3)n2)cc1
COc1cc2c(cc1Nc1nc(N3CCc4ccccc43)c3cc[nH]c3n1)N(C(=O)CN(C)C)CC2
Cc1ccc(C(=O)NC2CCCCC2)cc1-c1ccc(C(=O)NCC2CC2)cc1
COc1cc2ncn(-c3cc(OCc4ccccc4C(F)(F)F)c(C(C)=O)s3)c2cc1OC
COc1ccc(COc2ccc(Cc3cnc(N)nc3N)cc2OC)cc1
Fc1ccc(Oc2nccc(-c3c(-c4ccc(F)cc4)ncn3C3CCNCC3)n2)cc1
NC(=O)c1sc(-n2cnc3cc(C(F)(F)F)ccc32)cc1OCc1ccccc1Br
O=C1NC(=O)C(c2cccc([N+](=O)[O-])c2)=C1Nc1cc(Cl)c(O)c(Cl)c1
COc1cc(Nc2nccc(-c3cnn4ncccc34)n2)cc(OC)c1
CN(C)c1ccc2[nH]c(O)c(C=Nc3ccc(S(N)(=O)=O)cc3)c2c1
NS(=O)(=O)c1ccc(N=Nc2c(O)[nH]c3ccc(-c4cnco4)cc23)cc1
Fc1ccc(-c2c(-c3ccncc3)nc3n2CCS3)cc1
CC(C)c1ccc(-c2cc(-c3cn[nH]c3-c3ccccn3)ccn2)cc1
c1ccc(-c2nc3n(c2-c2ccc4c(c2)OCO4)CCC3)nc1
CN1CCN(CCCNc2nc3ccc(Oc4ccc(NC(=O)Nc5cc(C(F)(F)F)ccc5F)cc4)cc3[nH]2)CC1
COC(=O)c1sc(-n2cnc3cc(OC)c(OC)cc32)cc1OCc1ccccc1C(F)(F)F
COc1ccc(-c2coc3ncnc(N)c23)cc1
CCn1c(-c2nonc2N)nc2c(C#CC(C)(C)O)nc(OCCNC)cc21
COc1ccc(-c2nn3ncccc3c2-c2ccnc(Nc3ccc(F)c(F)c3)n2)cc1
Fc1cccc(COc2ccc(Nc3ncncc3C#Cc3ccccc3)cc2Cl)c1
COc1cc(Nc2ncc(-c3ccccc3)o2)cc(OC)c1OC
CC(C)=Cc1cccc2[nH]c(O)c(N=Nc3ccc(S(N)(=O)=O)cc3)c12
CC(C)COC(=O)c1ccc2[nH]c(O)c(C=Nc3ccc(S(N)(=O)=O)cc3)c2c1
CN1CCC(C(=O)Nc2n[nH]c3nnc(-c4ccccc4)cc23)CC1
NS(=O)(=O)c1ccc(N=Nc2c(O)[nH]c3ccc(C(=O)NCCc4cnc[nH]4)cc23)cc1
Fc1cccc(COc2ccc(Nc3ncnc4sc(-c5ccco5)cc34)cc2Cl)c1

Reference: PubChem BioAssay AID652016 (National Center for Advancing Translational Sciences (NCATS), 2013)
